Data: PubChem BioAssay (NCATS)
Records with an inconclusive call do not appear. Active and inactive are the calls of the source. Calls follow the shape of the dose curve; as a rule, active = well fitted inhibition curve with a large enough effect in the repeat runs; inconclusive = weak or mixed curves; inactive = flat fitted curve, though single readings scatter.

These compounds were tested against Cytochrome P450 2D6 (Homo sapiens) (UniProt P10635) (assay: Cytochrome P450 family 2 subfamily D member 6 (CYP2D6) small molecule antagonists: luciferase biochemical (cell-free) qHTS assay (AID 1645840; also: nearly all actives have a fitted effect of over 55% in size)). Conditions: P450-Glo CYP2D6 enzyme, luciferin luminescence, 1 h; series mostly up to 57.4 µM; activity change, negative = inhibition: at the top concentration.
Summary of the method: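 P450-Glo CYP2D6 system: proluciferin substrate converted by enzyme to luciferin, read by luminescence proportional to activity. Enzyme-substrate mix with compound 10 min at room temperature, then NADPH regeneration 1 h before detection reagent.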
% is scaled to controls: 0 for no effect and ±100 for the full control effect; potency is read from the fitted curve at half-maximal effect.

Cytochrome P450 2D6 (Homo sapiens), sequence (P10635 whole entry, looked up): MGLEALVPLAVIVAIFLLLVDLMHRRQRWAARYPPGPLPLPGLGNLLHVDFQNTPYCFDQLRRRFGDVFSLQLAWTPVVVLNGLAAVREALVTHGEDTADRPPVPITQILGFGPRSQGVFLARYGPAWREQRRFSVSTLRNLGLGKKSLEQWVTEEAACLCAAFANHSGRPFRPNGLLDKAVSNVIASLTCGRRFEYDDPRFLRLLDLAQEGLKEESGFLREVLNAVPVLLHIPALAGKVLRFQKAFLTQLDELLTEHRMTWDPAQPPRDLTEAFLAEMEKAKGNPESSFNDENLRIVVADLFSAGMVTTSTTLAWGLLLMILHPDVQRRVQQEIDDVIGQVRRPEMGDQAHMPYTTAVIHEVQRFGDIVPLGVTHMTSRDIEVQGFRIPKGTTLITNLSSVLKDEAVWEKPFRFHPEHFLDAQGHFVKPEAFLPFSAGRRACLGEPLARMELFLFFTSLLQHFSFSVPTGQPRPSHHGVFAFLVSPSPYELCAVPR

**Q.** Which “activity change, negative = inhibition” value does the source give for `Oc1c(Br)cc(Br)cc1Br` here?
**A.** Its value is -4.83% (inactive).

**Q.** Which “activity change, negative = inhibition” value does the source give for `NCc1cccnc1` here?
**A.** The value was -3.65% (inactive).

**Q.** With `CCOC(=O)C(c1c(O)c2ccccc2oc1=O)c1c(O)c2ccccc2oc1=O` as the compound, how does the “activity change, negative = inhibition” value read?
**A.** The value was -0.54% (inactive).

**Q.** With `C[C@@H]1O[C@@H](O[C@@H]2C=C3CC[C@@H]4[C@H](CC[C@]5(C)[C@@H](c6ccc(=O)oc6)CC[C@]45O)[C@@]3(C)CC2)[C@H](O)[C@H](O)[C@H]1O` as the compound, how does the “activity change, negative = inhibition” value read?
**A.** Its value is 3.19% (inactive).

**Q.** Which “activity change, negative = inhibition” value does the source give for `CCCOC(=O)Cc1ccc(OCC(=O)N(CC)CC)c(OC)c1` here?
**A.** Its value is 12.9% (inactive).

**Q.** For `CCOC(=O)c1ncn2c1CN(C)C(=O)c1c(I)cccc1-2`, which “activity change, negative = inhibition” value is on record?
**A.** The value was 0.594% (inactive).

**Q.** With `CN(C)C(=O)Oc1cc(OC(=O)N(C)C)cc(C(O)CNC(C)(C)C)c1` (stereo not drawn) as the compound, how does the Potency read?
**A.** Its Potency is 8.71 µM (active).

**Q.** For `CN1C[C@@H](NS(=O)(=O)N(C)C)C[C@@H]2c3cccc4c3c(cn4C)C[C@H]21`, which Potency is on record?
**A.** The Potency was 2.19 µM (active).

**Q.** How did the “activity change, negative = inhibition” value turn out when `Cc1nnc2n1-c1sc(CCC(=O)N3CCOCC3)cc1C(c1ccccc1Cl)=NC2` was run?
**A.** The value was 2.48% (inactive).

**Q.** `CN1C(=O)CN=C(c2ccccc2)c2cc([N+](=O)[O-])ccc21` was tested. Which “activity change, negative = inhibition” value did it give?
**A.** The value was -12.4% (inactive).

**Q.** With `CCS(=O)(=O)C(C)(C)S(=O)(=O)CC` as the compound, how does the “activity change, negative = inhibition” value read?
**A.** Its value is 10.1% (inactive).

**Q.** Which “activity change, negative = inhibition” value does the source give for `COc1cc(CC#N)cc(OC)c1OC` here?
**A.** The value was -3.09% (inactive).

**Q.** Which Potency does the source give for `C[N+](C)(C)CCOC(=O)C(O)(c1ccccc1)c1ccccc1` here?
**A.** Its Potency is 15.5 µM (active).

**Q.** Which “activity change, negative = inhibition” value does the source give for `C[C@]12CC[C@H]3[C@@H](CCC4=CC(=O)CC[C@@H]43)[C@@H]1CC[C@@H]2O` here?
**A.** The value was 2.39% (inactive).

**Q.** `CCNc1nc(Cl)nc(NCC)n1` was tested. Which “activity change, negative = inhibition” value did it give?
**A.** The value was 2.4% (inactive).

**Q.** With `O=c1[nH]c2cc(Cl)ccc2n1C1CCNCC1` as the compound, how does the Potency read?
**A.** The Potency was 19.5 µM (active).

**Q.** With `C[C@]12CC[C@H]3[C@@H](CC=C4C[C@@H](O)CC[C@@]43C)[C@@H]1CC[C@@H]2O` as the compound, how does the “activity change, negative = inhibition” value read?
**A.** Its value is 1.06% (inactive).

**Q.** For `CCN1CCCC1CNC(=O)C(O)(c1ccccc1)c1ccccc1` (stereo not drawn), which Potency is on record?
**A.** Its Potency is 3.09 µM (active).
